Source: PubChem BioAssay
This excerpt belongs to a sample that is enriched for hits.
nsP2pro inh: Primary qHTS for inhibitors of NSP2Pro chikungunya virus (CHIKV); Polyprotein P1234 (Chikungunya virus (strain S27-African prototype)), Q8JUX6; FRET peptide cleavage, nsP2pro, fluorescence 1 h; Potency, µM (highest dose often 24.9 µM), for inactives: top-dose activity change, negative = inhibition, actives largely listed as inhibitors; 31,000 tested, 1.1% active; AID 1964107, 2024; further: nearly all actives have a fitted effect of over 60% in size
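Recombinant nsP2pro (150 nM) was preincubated with compound 15 min at room temperature in 10 mM Tris-HCl pH 8.0, 0.01% Tween 20. Peptide 2 FRET substrate (2.5 uM) was then added and fluorescence read after 1 h. Seven-point series, up to 25 uM.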
CHIKV nsP2 cell: Secondary cell base assay for inhibitors of NSP2Pro Chikungunya virus (CHIKV). AID 1964100, 2024. shares compounds with nsP2pro inh. cell-based CHIKV nsP2 protease reporter assay. 450 tested, 10% active. Potency, µM (highest dose often 51.1 µM), without a hit: at the top dose activity change, negative = inhibition, actives largely listed as inhibitors; further: nearly all actives have a fitted effect of over 70% in size
CHIKV NSP2 FL: Selectivity profile for inhibitors of NSP2Pro chikungunya virus (CHIKV): Full length NSP2 enzyme counterscreen (CHIKV-NSP2); shares compounds with nsP2pro inh; Full-length CHIKV NSP2 protease enzymatic counterscreen; Potency, µM (top dose mostly 50.7 µM), without a hit: top-dose activity change, negative = inhibition, most hits filed as inhibitors; 410 tested, 39% active; further: nearly all actives have a fitted effect of over 65% in size
Furin counter: Selectivity profile for inhibitors of NSP2Pro chikungunya virus (CHIKV): Human furin counterscreen; shares compounds with nsP2pro inh; Recombinant human furin enzymatic counterscreen, fluorogenic substrate; Potency, µM (titrated, usually from 50.6 µM), for the others: top-dose activity change, negative = inhibition, most hits filed as inhibitors; 410 tested, 6% active; AID 1964102, 2024
Target sequence (P09958 whole entry, looked up): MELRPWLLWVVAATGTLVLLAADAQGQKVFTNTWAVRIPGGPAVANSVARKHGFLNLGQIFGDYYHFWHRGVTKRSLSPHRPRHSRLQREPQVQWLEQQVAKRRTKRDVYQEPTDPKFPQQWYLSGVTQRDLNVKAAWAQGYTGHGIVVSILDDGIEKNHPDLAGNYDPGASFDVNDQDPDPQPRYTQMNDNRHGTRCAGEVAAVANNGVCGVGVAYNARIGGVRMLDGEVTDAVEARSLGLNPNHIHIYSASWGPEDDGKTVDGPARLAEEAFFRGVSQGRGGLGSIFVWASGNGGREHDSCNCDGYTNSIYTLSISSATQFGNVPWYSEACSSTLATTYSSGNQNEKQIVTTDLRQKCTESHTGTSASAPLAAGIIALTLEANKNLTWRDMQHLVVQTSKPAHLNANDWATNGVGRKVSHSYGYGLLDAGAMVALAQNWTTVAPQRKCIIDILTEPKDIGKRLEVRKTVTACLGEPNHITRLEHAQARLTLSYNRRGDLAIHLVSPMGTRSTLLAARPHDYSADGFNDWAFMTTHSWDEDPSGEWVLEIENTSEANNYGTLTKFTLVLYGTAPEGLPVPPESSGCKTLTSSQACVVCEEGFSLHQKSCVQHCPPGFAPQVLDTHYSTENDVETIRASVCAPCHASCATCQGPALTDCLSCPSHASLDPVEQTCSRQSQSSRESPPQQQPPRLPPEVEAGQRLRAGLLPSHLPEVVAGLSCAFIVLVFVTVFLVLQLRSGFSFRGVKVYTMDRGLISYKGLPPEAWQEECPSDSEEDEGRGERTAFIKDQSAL
NS23 peptide cs: Selectivity profile for inhibitors of NSP2Pro chikungunya virus (CHIKV): Endogenous NS2/3 peptide Counterscreen. 410 tested, 34% active. Potency, µM (titrated, usually from 51 µM), inactives show at the highest dose activity change, negative = inhibition, most hits filed as inhibitors. Purified CHIKV nsP2 protease, endogenous NS2/3 peptide cleavage. shares compounds with nsP2pro inh; further: nearly all actives have a fitted effect of over 55% in size
Papain counter: Selectivity profile for inhibitors of NSP2Pro chikungunya virus (CHIKV): Papain Counterscreen | purified papain protease activity, enzymatic inhibition | Potency, µM (series often up to 51 µM), inactives show at the highest dose activity change, negative = inhibition, usual class: inhibitors | shares compounds with nsP2pro inh | 410 tested, 5% active | AID 1964104, 2024
nsP2pro conf qHTS: Confirmatory qHTS for inhibitors of NSP2Pro chikungunya virus (CHIKV). shares compounds with nsP2pro inh. CHIKV nsP2 protease enzymatic activity, qHTS. Potency, µM (top dose mostly 25.5 µM), for the others: top-dose activity change, negative = inhibition, actives largely listed as inhibitors. 410 tested, 43% active. AID 1964105, 2024; further: nearly all actives have a fitted effect of over 75% in size
HCV NS3 4A cs: Selectivity profile for inhibitors of NSP2Pro chikungunya virus (CHIKV): NS34A-HCV Counterscreen | shares compounds with nsP2pro inh | HCV NS3/4A protease biochemical counterscreen | Potency, µM (highest dose often 50.9 µM), actives largely listed as inhibitors | 410 tested, 20% active; further: nearly all actives have a fitted effect of over 55% in size
The depositor's hits bear a star; i = inactive; u = inconclusive; ! = a repeat was not active; [ ] = another dose, or the depositor's remark. The call rests on the fitted dose curve. On the % scale 0 is the no-effect control and ±100 the full control effect; potency means the concentration at half of the fitted maximal effect.

SMILES	nsP2pro inh	others
CC(=O)O[C@@H]1[C@@H](CO)O[C@@](CO)(O[C@H]2O[C@H](COC(=O)/C=C/c3ccccc3)[C@@H](O)[C@H](O)[C@H]2O)[C@H]1O	55%[10 µM]
COc1cc(OC)c(C(CC(=O)N2CC(C)CC(C)C2)c2ccc3c(c2)OCO3)c(OCC#N)c1 (stereo not given)	i
C=C1CC23CC1CCC2C12OC(=O)C(C)(C(O)C(O)C1O)C2C3C(=O)O (stereo not given)	u	CHIKV nsP2 cell=3%[33.5 µM];CHIKV NSP2 FL=u;Furin counter=-4%[33.5 µM];NS23 peptide cs=-22%[33.5 µM];Papain counter=-11%[33.5 µM];nsP2pro conf qHTS=u;HCV NS3 4A cs=i
Cc1cc(O)c2c(c1)C(=O)c1cccc(O)c1C2=O	u	CHIKV nsP2 cell=9%;CHIKV NSP2 FL=u;Furin counter=-4%;NS23 peptide cs=-8%;Papain counter=-6%;nsP2pro conf qHTS=u;HCV NS3 4A cs=i
Cc1ccccc1Sc1ccc(/C=C2\SC(=S)NC2=O)cc1[N+](=O)[O-]	83%
O=C(NC1CCCCC1)O[C@@H]1CO[C@H]2[C@@H]1OC[C@@H]2n1nnnc1-c1ccccc1	-4%[39.2 µM]
Cc1coc2c1C(=O)C(=O)c1c-2ccc2c(C)cccc12	u	CHIKV nsP2 cell=-2%;CHIKV NSP2 FL=u;Furin counter=-13%;NS23 peptide cs=u;Papain counter=u;nsP2pro conf qHTS=u;HCV NS3 4A cs=i
COC(=O)c1ccccc1NC(=O)Cn1c(CCC(=O)O)ccc1-c1cccs1	2%
O=C(O)c1cc(O)c2c(c1)[O][Bi][O]2	-4%[0.199 µM]
Cc1cc(=O)[nH]c2nnc(SCc3ccc(Cl)cc3Cl)n12	-15%
CC1(C)OB(c2ccc(O)c3ncc(N4CCNCC4)cc23)OC1(C)C	i
Cc1cc(C)nc(NC(=S)N2CCN(c3cc(C(F)(F)F)nc4ccccc34)CC2)c1	-13%
O=C(NCCc1c[nH]c2ccc(O)cc12)c1ccc2ccccc2c1O	2%
COc1ccc(NC(=O)[C@@H]2C[C@H](c3ccc(F)cc3)N(Cc3ccccc3Cl)C2)cn1	3%[39.2 µM]
C=C(C)CNc1ccc(C(C)C(=O)O)cc1 (stereo not given)	8.8µM*	CHIKV nsP2 cell=1%;CHIKV NSP2 FL=-5%;Furin counter=-5%;NS23 peptide cs=-14%;Papain counter=-5%;nsP2pro conf qHTS=-16%;HCV NS3 4A cs=i
CCOc1ccccc1NC(=O)C1=C(C)Nc2ncnn2C1c1sccc1C (stereo not given)	-15%
COc1ccc(C2(O)CCC(N3CC[C@@H](NC(=O)CNC(=O)c4cccc(C(F)(F)F)c4)C3)CC2)cn1 (stereo not given in full)	74%
Cc1ccc(CNc2ncnc3ccc(-c4ccc(C(=O)N(C)C)o4)cc23)o1	i
CCc1ccc(NC(=O)Cn2c(=O)c3cc(Cl)ccc3n3nncc23)cc1	-15%
CCCCCCCCCCC(=O)O[C@H]1CC[C@H]2[C@@H]3CCC4=CC(=O)CC[C@]4(C)[C@H]3CC[C@]12C	6%
O=C(C1CCN(c2nc3ccccc3[nH]2)CC1)N1CCN(c2cccc(Cl)c2)CC1	4%
Oc1ccc(CNc2cc(Cl)ccn2)c2cccnc12	i
CC(=O)N1CCN(C(=S)Nc2cc(C)ccn2)CC1	-6%
Cc1cc(-c2nnc3n2CCCCC3)c(C)n1-c1cccnc1	-5%
O=C(NCc1cccs1)c1ccc(Cn2c(SCc3ccc(F)cc3)nc3cccnc32)cc1	23%
SMILES	nsP2pro inh	others
CCCNC(=O)[C@H]1O[C@@H]1C(=O)N[C@H](C(=O)N1CCC[C@@H]1C(=O)O)[C@@H](C)CC	-18%
Cc1cc(C)cc(-c2ccc(CN3CCCC(N[S+](=O)([O-])c4cccs4)C3)cc2)c1 (stereo not given)	-3%
Cc1cc(/C=C2/C(=O)Nc3ccccc32)cc(C)c1O	i
CCCCN(CCCC)C(=S)[S-].CCCCN(CCCC)C(=S)[S-].[Zn+2]	0.56µM*	CHIKV nsP2 cell=u;CHIKV NSP2 FL=0.23µM*;Furin counter=7.3µM*;NS23 peptide cs=1.6µM*;Papain counter=4.1µM*;nsP2pro conf qHTS=0.36µM*;HCV NS3 4A cs=i
O=c1c(NS(=O)(=O)c2cccc(F)c2)ccc2n1C[C@H]1C[C@@H]2CN(S(=O)(=O)c2ccccc2)C1	18%
CCCCCCCCCCCC(=O)OCN1C(=O)CCc2ccc(OCCCCN3CCN(c4cccc(Cl)c4Cl)CC3)cc21	-1%[5.1 µM]
CN(CC(=O)Nc1ccc(N2CCOCC2)cc1)Cc1ccccc1O	-1%
CN(Cc1ccc(-c2ccc(C#N)cc2)o1)c1ccc(N2CCN(C(=O)OC(C)(C)C)CC2)cc1	-4%
Cc1cc(C2=NOC(c3cc(Cl)cc(Cl)c3)(C(F)(F)F)C2)ccc1C(=O)NCC(=O)NCC(F)(F)F (stereo not given)	6%
CN(C)CCc1c[nH]c2ccc(C[C@H]3COC(=O)N3)cc12	u	CHIKV nsP2 cell=1%;CHIKV NSP2 FL=56%;Furin counter=0%;NS23 peptide cs=-10%;Papain counter=-1%;nsP2pro conf qHTS=u;HCV NS3 4A cs=i
O=C(c1ccco1)N1CCN(C(=O)c2cnn(-c3cccc(F)c3)c2C2CCNCC2)CC1	-40%
COc1cn(-c2ccc(-n3cccn3)cc2F)nc(-c2ccnn2-c2ccccc2)c1=O	-7%
CCCC(=O)O[C@H]1CN2CC[C@H](O)[C@@H]2[C@@H](O)[C@@H]1O	-9%
CC(=O)c1cc2cccc(OCC(O)CNC(C)C)c2o1 (stereo not given)	-4%
Cc1cc(C(=O)CN2CCCC2)c(C)n1-c1ccc(F)cc1	5.6µM*!	CHIKV nsP2 cell=-13%;CHIKV NSP2 FL=14%;Furin counter=-7%;NS23 peptide cs=-14%;Papain counter=-19%;nsP2pro conf qHTS=-1%;HCV NS3 4A cs=i
O=C(C(NS(=O)(=O)c1ccc2[nH]c(=O)ccc2c1)c1cccc(C(F)(F)F)c1)N(Cc1ccco1)Cc1cccs1 (stereo not given)	7.9µM*	CHIKV nsP2 cell=142%;CHIKV NSP2 FL=u;Furin counter=-1%;NS23 peptide cs=-22%;Papain counter=-19%;nsP2pro conf qHTS=-20%;HCV NS3 4A cs=i
Cc1cc2c(F)c(Oc3ncnn4cc(OC[C@@H](C)OC(=O)[C@H](C)N)c(C)c34)ccc2[nH]1	159%
COc1ccc(S(=O)(=O)N2C[C@@H]3C[C@H](C2)c2c(NC(=O)c4ccccc4)ccc(=O)n2C3)cc1	4%
